TbREL1 inh = TbREL1 inhibition, primary screen. AID 1117264. TbREL1 RNA ligation, FRET fluorescence. hit rate 0.49% among 89,000. inhibition, % at 9.66 µM;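 active = inhibition above the mean inhibition across all screened compounds plus 3 SD, cut at about 11% in these data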;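 note: 0% = plate median of test wells and 100% = NSC42067 control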
Target sequence (P86926 whole entry, looked up): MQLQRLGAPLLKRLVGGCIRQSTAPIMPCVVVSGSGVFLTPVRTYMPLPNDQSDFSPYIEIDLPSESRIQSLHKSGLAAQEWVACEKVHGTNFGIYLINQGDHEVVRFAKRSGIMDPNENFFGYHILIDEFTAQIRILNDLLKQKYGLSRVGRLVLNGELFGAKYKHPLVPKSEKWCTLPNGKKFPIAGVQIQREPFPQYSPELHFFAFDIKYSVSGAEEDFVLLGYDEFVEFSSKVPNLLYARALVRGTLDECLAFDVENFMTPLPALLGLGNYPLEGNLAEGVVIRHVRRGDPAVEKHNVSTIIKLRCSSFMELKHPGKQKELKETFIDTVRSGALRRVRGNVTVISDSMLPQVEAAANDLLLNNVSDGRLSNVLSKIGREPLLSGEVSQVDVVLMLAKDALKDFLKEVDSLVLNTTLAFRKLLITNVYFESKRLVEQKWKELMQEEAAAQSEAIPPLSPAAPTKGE
TbREL1 confirm = TbREL1 inhibition, confirmation; hit rate 37% among 390; AID 1117282; inhibition, % at 9.66 µM; shares compounds with TbREL1 inh; TbREL1 RNA ligation, FRET fluorescence;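 active = mean inhibition across replicates above a set limit taken from the earlier primary screen, cut at about 11% in these data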;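 note: 0% = REL1 with substrate and DMSO and 100% = REL1 plus control inhibitor NSC42067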
* hit, by the source's call. Only a selection was taken, and hits are over-represented in it overall.

SMILES	TbREL1 inh	others
CN(C)CCN(C(=O)c1ccc2c(c1)CCCC2)c1nc2c(F)cccc2s1	2
O=P(c1ccccc1)(c1ccccc1)c1cnc2ccccn12	8
CS(=O)(=O)c1ccc(C(=O)Nc2nc(-c3ccco3)c(-c3ccco3)s2)cc1	82*	TbREL1 confirm=6
CCN(CC)C(=O)C1=C(C)N(Cc2ccccc2)C(=O)C(CC(=O)NCCCN(C)C)C1 (stereo not given)	3
CC1CN(Cc2cc(=O)n3ccsc3n2)CC(C)O1 (stereo not given)	1
CCCCNC(=O)O[C@H]1CC[C@@]23CCCN2C(=O)CCC[C@H]3[C@H]1C	-5
COc1cccc(C(=O)N[C@@H](Cc2cccnc2)C(=O)N2CCC[C@H]2C(=O)NCCc2ccccc2Cl)c1	-2
COC(=O)C1=C(C)N(Cc2ccccc2C(F)(F)F)C(=NCc2cccc(C(F)(F)F)c2)NC1c1ccc(C(F)(F)F)cc1 (stereo not given)	18*	TbREL1 confirm=20*
C=CCN1C(=O)[C@@H](CC(=O)N2CCN(C(=O)C3CC3)CC2)[C@]2(C(=O)OC)CCCCC=C12	-1
C[C@@H]1CN([C@@H](C)CO)C(=O)c2cccc(NC(=O)Nc3cccc4ccccc34)c2O[C@H]1CN(C)S(=O)(=O)c1ccc(Cl)cc1	-4
COC(=O)[C@H](C)NC(=O)[C@@H]1CCCN1C(=O)CNP(=O)(OCc1ccccc1)OCc1ccccc1	-3
O=C(CN1C(=O)c2ccccc2C1=O)Nc1cccc2cccnc12	-4
COC(=O)CN1CCN(C(=O)c2nocc2C)CC1	-1
CN(C)C(=O)N1CCN(C(=O)[C@H]2O[C@@H](n3ccc(N)nc3=O)[C@H](O)[C@@H]2O)CC1	0
CCc1ccc(NC(=O)C[n+]2cc(-c3ccc(C)cc3)n3c2CCC3)cc1	13*	TbREL1 confirm=14*
COC(=O)[C@]12C[C@H](CC(=O)NCc3cccc(C(F)(F)F)c3)C(=O)N(CCc3ccc(OC)c(OC)c3)C1=C[C@H](COCc1ccccc1)O[C@@H]2C	-1
C/C(=N/NC(=O)CSc1nnc(SCc2ccc(C)cc2)s1)c1cccc(O)c1	4
CCC(C)NC(=O)CNc1nnnn1-c1ccccc1 (stereo not given)	0
C=CCN(C)C(C#CCCCC)c1ccccc1 (stereo not given)	2
Cn1c(N=Nc2ccc(N3CCOCC3)cc2)[n+](C)c2ccccc21	23*	TbREL1 confirm=27*
CC(=O)c1cc(-c2cccc(CO)c2)c(=O)n2c1CCC2	11*	TbREL1 confirm=0
O=[N+]([O-])c1ccc2[nH]nc(-c3ccccc3)c2c1	4
O=C(CN1CCN(c2ccc(O)cc2)CC1)Nc1ccc2c(c1)OCCO2	-2
O=C(NCC(c1ccccc1)c1ccccc1)[C@H](Cc1c[nH]c2ccccc12)NC1(C(=O)NC2CCCCC2)CCC1	-5
COC(=O)[C@]12C[C@H](CC(=O)NCCC(C)C)C(=O)N(Cc3cccc4ccccc34)C1=C[C@H](COCc1ccccc1)O[C@@H]2C	-3
SMILES	TbREL1 inh	others
COC(=O)C1=C(C)N(c2ccccc2)C(=S)NC1c1ccccc1C(F)(F)F (stereo not given)	-5
NC(COCc1ccccc1)c1csc(Nc2ccc(C(F)(F)F)cn2)n1 (stereo not given)	9
Cc1ccccc1CN1CCCCC(NC(=O)c2ccc(COc3ccccc3)cc2)C1=O (stereo not given)	0
CCCC[C@H]1C2CC(OC(=O)Nc3ccc(Br)cc3)C(C2)[C@H]2CCCCN21 (stereo not given in full)	5
Cc1ccccc1NC(=O)c1cccc2c1-c1ccccc1C2=O	-3
Cc1ccc(NC(=O)C2CCCN2S(=O)(=O)c2cccnc2)cc1C (stereo not given)	5
O=C(C1CCCN1S(=O)(=O)c1ccc(Cl)s1)N1CCN(c2ccccc2)CC1 (stereo not given)	4
O=c1cc(CN2CCCc3ccccc32)nc2sccn12	3
CCN(Cc1ccccc1)S(=O)(=O)c1ccc(C(=O)N(CCCN(C)C)c2nc3c(F)cccc3s2)cc1	28*	TbREL1 confirm=8
CCC(CC)NC(=O)O[C@H]1CC[C@@]23CCCN2C(=O)CCC[C@H]3C1	9
COc1ccccc1CNC(=O)CCC(=O)Nc1nnc(C(C)C)s1	-2
O=C(Nc1ccc(F)cc1)OCc1cn(Cc2ccccc2)nn1	-2
COC(=O)C1=C(C)N(C)C(=NCC2CC2)NC1c1ccccc1C(F)(F)F (stereo not given)	-2
COC(=O)[C@H]1C[C@@]2(CC=C(C)C)c3ccccc3N(C(=O)OC(C)(C)C)[C@H]2N1C(=O)OC(C)(C)C	-3
COC(=O)C1=C(C)N(Cc2ccccc2)C(=NCC(C)C)N[C@H]1c1cccc(F)c1	6
C[C@H]1[C@@H](N(C)C)CC[C@@]23CCCN2C(=O)CCC[C@@H]13	8
Cc1ccc(OCCN2CCN(C)CC2)c([N+](=O)[O-])c1	12*	TbREL1 confirm=6
O=C(NCc1cc(C(F)(F)F)ccc1Cl)c1cccc2c1C(=O)c1ccc(N3CCOCC3)cc1S2(=O)=O	0
O=C1/C(=C\c2ccco2)SC(=S)N1c1ccccc1	9
Cc1nc(S/C(=C/c2ccc(-c3ccc(C(=O)O)cc3)o2)C(=O)O)n[nH]1	21*	TbREL1 confirm=17*
CCOc1cc(C=NN2CCN(Cc3ccc(C)cc3)CC2)ccc1O	-2
CCC(C(=O)NCc1ccco1)N(C(=O)CNS(=O)(=O)c1ccc(F)cc1)c1ccccc1F (stereo not given)	36*	TbREL1 confirm=2
O=Nc1ccc(O)c2ncccc12	10
CCCCN1CCN(C2=Nc3ccccc3Sc3ccccc32)CC1	0
Cc1ccc(OCC(O)Cn2c(=N)n(CCN3CCCCC3)c3ccccc32)cc1 (stereo not given)	9
SMILES	TbREL1 inh	others
Clc1ccc(OCCOc2ccc(Br)nc2Br)c(Cl)c1	-1
CCOC(=O)N1CCN(C(=O)C[C@H]2C[C@@]3(C(=O)OC)C(=C[C@H](C(C)C)O[C@@H]3C3CC3)N(CCc3ccc(OC)c(OC)c3)C2=O)CC1	-1
O=S1(=O)c2ccc(N3CCCC3)cc2Oc2ccccc2CN1Cc1cn(Cc2cccc(F)c2)nn1	11
Cc1ccc(N(C)S(=O)(=O)c2c[nH]c3ccc([N+](=O)[O-])cc23)cc1	14*	TbREL1 confirm=9
CCOC(=O)c1cccc(-c2cc(C(=O)OC)c3n(c2=O)CCC3)c1	-2
CCCC[C@H]1C2CC(OC(=O)Nc3ccc(C#N)cc3)C(C2)[C@H]2CCCCN21 (stereo not given in full)	11*	TbREL1 confirm=4
O=S(=O)(c1ccc(Cl)cc1)N1CCN(c2nc(C(F)(F)F)nc3ccccc23)CC1	0
COC(=O)C1=C(C)N(Cc2ccc(C(F)(F)F)cc2)C(=NCc2ccccc2C(F)(F)F)NC1c1ccccc1C(F)(F)F (stereo not given)	17*	TbREL1 confirm=23*
COC(=O)[C@]12C[C@H](CC(=O)NCc3ccccc3)C(=O)N(CCc3ccc(OC)c(OC)c3)C1=C[C@H](C(C)C)O[C@@H]2C1CC1	4
c1ccc(CCSc2nnc(-c3cccnc3)n2Cc2ccccc2)cc1	-2
CCC[C@H]1[C@@H](NC(=O)c2ccc(C)cc2)CC[C@@]23CCCN2C(=O)CCC[C@@H]13	1
COc1cc2c(cc1OC)-c1cc(NCc3ccccn3)nc(=O)n1CC2	21*	TbREL1 confirm=23*
CC(C)CC(CCOCCO)NC(=O)OCc1ccccc1[N+](=O)[O-] (stereo not given)	10
Cc1nn(CCC(=O)NNC(=O)Nc2ccc(F)cc2)c(C)c1[N+](=O)[O-]	1
C#CCOCCOCCOCCNc1nc(N2CCN(C(=O)[C@H](CCCN=C(N)N)n3cc(C(N)[C@@H](C)CC)nn3)CC2)nc(N2CCN(C(=O)[C@H](CCC(=O)O)n3cc([C@@H](N)CCCCN)nn3)CC2)n1 (stereo not given in full)	2
Cc1cn(CC(=O)N[C@H](C)c2cccc3ccccc23)c(=O)[nH]c1=O	-1

High-throughput results (PubChem BioAssay)
